Hit rate of the full screen: of about 60,000 compounds, about 370 (0.62%) were called active. The sample as a whole holds a higher share of actives than the screen did. Values without a mark were called inactive. Cut-off read from the data, not from the text of the source: active = inhibition above about 17%; inactive = the rest.
Each molecule was assayed against Mitogen-activated protein kinase 10 (Homo sapiens) (UniProt P53779) (assay: JNK3 kinase activity inhibitors, primary screen, biochemical, human, purified enzyme (AID 746;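 note: 0% = DMSO and 100% = reference inhibitor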)). Conditions: HTS, at 8 µM, hits give high values.
Mitogen-activated protein kinase 10 (Homo sapiens), sequence (P53779 whole entry, looked up): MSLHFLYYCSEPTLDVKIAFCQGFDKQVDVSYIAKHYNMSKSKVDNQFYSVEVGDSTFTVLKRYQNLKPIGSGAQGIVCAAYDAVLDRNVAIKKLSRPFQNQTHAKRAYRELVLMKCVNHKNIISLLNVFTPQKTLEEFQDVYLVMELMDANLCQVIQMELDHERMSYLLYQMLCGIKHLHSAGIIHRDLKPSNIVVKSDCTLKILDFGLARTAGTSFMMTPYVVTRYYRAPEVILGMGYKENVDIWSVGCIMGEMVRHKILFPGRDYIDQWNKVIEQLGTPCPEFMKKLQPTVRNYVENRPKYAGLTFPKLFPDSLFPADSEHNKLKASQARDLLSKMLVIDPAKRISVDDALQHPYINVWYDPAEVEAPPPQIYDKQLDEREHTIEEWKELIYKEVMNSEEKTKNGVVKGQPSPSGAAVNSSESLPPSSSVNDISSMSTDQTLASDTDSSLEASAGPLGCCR

SMILES	inhibition
Nc1nonc1C(=O)NCCc1ccccc1	2.83%
Oc1ccc2nc(Cc3ccccc3)[nH]c2c1	5.45%
COCCN1Cc2cccc(C(=O)Nc3ccccc3OC)c2C1=O	2.47%
CCOC(=O)c1sc2nc(CSCC(=O)OCc3ccc(C(=O)OC)o3)[nH]c(=O)c2c1C	0.98%
CCOc1ccccc1C1NC(=O)NC(C)=C1C(=O)OCc1ccco1 (stereo not given)	2.09%
Cc1nc2ccccc2cc1O	-3.12%
O=C1NC2(CCCCC2)N=C1c1ccccc1	0.31%
O=C(CSCc1cccs1)N1CCCC1	5.67%
Cc1cc(C(=O)N2CCN(c3ccccn3)CC2)c(C)o1	2.54%
CS(=O)(=O)N1CCCC(C(=O)N2CCOCC2)C1 (stereo not given)	6.57%
Cn1cccc1Cc1nnc(SCC(=O)NCc2ccc3c(c2)OCO3)n1CCc1ccccc1	-1.11%
Cc1cc(C)n(C(=O)c2ccc(C)c(S(=O)(=O)N3CCOCC3)c2)n1	1.61%
CC(=O)c1c(C)n([O-])c2ccccc2[n+]1=O	-1.64%
CCOc1cc(C(=O)Nc2ncccn2)cc(OCC)c1OCC	-1.81%
CCC(c1nnnn1C1CCCC1)N1CCN(C(=O)c2ccco2)CC1 (stereo not given)	-1.42%
CN(c1nc2ccccc2n2c(-c3ccco3)nnc12)S(=O)(=O)c1ccccc1	-4.26%
NC(=O)CSc1c[nH]c2ccccc12	6.99%
CC(CN1CCCCC1)OC(=O)c1ccccc1Cl (stereo not given)	2.81%
Cc1ccc2oc(=O)c3cnn(CC(=O)N4CCN(c5ccccn5)CC4)c3c2c1	37.2% (active)
COC(=O)c1[nH]c2ccccc2c1NS(=O)(=O)c1ccc(OC)cc1OC	2.86%
